The full ranking holds about 9,900 sequences; the median of “r (bound/input frequency ratio)” is about 0.7, and the highest 2% start at about 6.5. The sample as a whole holds a higher share of the highest values than the screen did.
B1: ENSMUSG00000029636.424|Wasf3 (ssRNA)
RNA: GGGAGUUCUACAGUCCGACGAUCGCUUCGAUAUCCGCAUGCUAUGGGUUAGGUGGGUAAGUAGCUAGGUGGAUGGGUGGGUGGAUACAUGGAUGAGUGGAUGGGUGGAUUGGUGGGUGAGUGGAUAGGUGAAUGGAUGAUAGGUGGUGGAUGGUUGAGUGGGUGGAUUCAUGAUGGAUGGAUGGAUGGAUGGAUGGAUGGAUGGAUGGAUGAGUGGAUGGAUAAUAGGUUGAUGGGUGGAUAGGUAGAUGAGUGAAUAGAUAGAUAUAGAUCAGUGGGAGGAUUGGAAAGUAGGUGAAUGAAUCUCUUGCGGUCGCACUAGUGUGGAAUUCUCGGGUGUCAAGG
B2: ENSMUSG00000029636.423|Wasf3 (ssRNA)
RNA: GGGAGUUCUACAGUCCGACGAUCGCUUCGAUAUCCGCAUGCUAGAUGGGUGGGUUAGGUGGGUAAGUAGCUAGGUGGAUGGGUGGGUGGAUACAUGGAUGAGUGGAUGGGUGGAUUGGUGGGUGAGUGGAUAGGUGAAUGGAUGAUAGGUGGUGGAUGGUUGAGUGGGUGGAUUCAUGAUGGAUGGAUGGAUGGAUGGAUGGAUGGAUGGAUGGAUGAGUGGAUGGAUAAUAGGUUGAUGGGUGGAUAGGUAGAUGAGUGAAUAGAUAGAUAUAGAUCAGUGGGAGGAUUGGAAAGUAGGUGACUCUUGCGGUCGCACUAGUGUGGAAUUCUCGGGUGUCAAGG
B3: ENSMUSG00000029636.433|Wasf3 (ssRNA)
RNA: GGGAGUUCUACAGUCCGACGAUCGCUUCGAUAUCCGCAUGCUAGGAUGGGUGGAUUGGUGGGUGAGUGGAUAGGUGAAUGGAUGAUAGGUGGUGGAUGGUUGAGUGGGUGGAUUCAUGAUGGAUGGAUGGAUGGAUGGAUGGAUGGAUGGAUGGAUGAGUGGAUGGAUAAUAGGUUGAUGGGUGGAUAGGUAGAUGAGUGAAUAGAUAGAUAUAGAUCAGUGGGAGGAUUGGAAAGUAGGUGAAUGAAUGGAUGGCAGAUAGAUGGAUCAAUUACAGAUGGAUGGAUGCAUGGAAUAGAUAGGCUCUUGCGGUCGCACUAGUGUGGAAUUCUCGGGUGUCAAGG
B4: ENSMUSG00000029636.431|Wasf3 (ssRNA)
RNA: GGGAGUUCUACAGUCCGACGAUCGCUUCGAUAUCCGCAUGCUAACAUGGAUGAGUGGAUGGGUGGAUUGGUGGGUGAGUGGAUAGGUGAAUGGAUGAUAGGUGGUGGAUGGUUGAGUGGGUGGAUUCAUGAUGGAUGGAUGGAUGGAUGGAUGGAUGGAUGGAUGGAUGAGUGGAUGGAUAAUAGGUUGAUGGGUGGAUAGGUAGAUGAGUGAAUAGAUAGAUAUAGAUCAGUGGGAGGAUUGGAAAGUAGGUGAAUGAAUGGAUGGCAGAUAGAUGGAUCAAUUACAGAUGGAUGGAUGCAUCUCUUGCGGUCGCACUAGUGUGGAAUUCUCGGGUGUCAAGG
B5: ENSMUSG00000029636.426|Wasf3 (ssRNA)
RNA: GGGAGUUCUACAGUCCGACGAUCGCUUCGAUAUCCGCAUGCUAGUAAGUAGCUAGGUGGAUGGGUGGGUGGAUACAUGGAUGAGUGGAUGGGUGGAUUGGUGGGUGAGUGGAUAGGUGAAUGGAUGAUAGGUGGUGGAUGGUUGAGUGGGUGGAUUCAUGAUGGAUGGAUGGAUGGAUGGAUGGAUGGAUGGAUGGAUGAGUGGAUGGAUAAUAGGUUGAUGGGUGGAUAGGUAGAUGAGUGAAUAGAUAGAUAUAGAUCAGUGGGAGGAUUGGAAAGUAGGUGAAUGAAUGGAUGGCAGAUACUCUUGCGGUCGCACUAGUGUGGAAUUCUCGGGUGUCAAGG
B6: ENSMUSG00000029636.436|Wasf3 (ssRNA)
RNA: GGGAGUUCUACAGUCCGACGAUCGCUUCGAUAUCCGCAUGCUAGUGAGUGGAUAGGUGAAUGGAUGAUAGGUGGUGGAUGGUUGAGUGGGUGGAUUCAUGAUGGAUGGAUGGAUGGAUGGAUGGAUGGAUGGAUGGAUGAGUGGAUGGAUAAUAGGUUGAUGGGUGGAUAGGUAGAUGAGUGAAUAGAUAGAUAUAGAUCAGUGGGAGGAUUGGAAAGUAGGUGAAUGAAUGGAUGGCAGAUAGAUGGAUCAAUUACAGAUGGAUGGAUGCAUGGAAUAGAUAGGUGGAUGGGUGGUGGCUAGCUCUUGCGGUCGCACUAGUGUGGAAUUCUCGGGUGUCAAGG
B7: ENSMUSG00000029636.422|Wasf3 (ssRNA)
RNA: GGGAGUUCUACAGUCCGACGAUCGCUUCGAUAUCCGCAUGCUAUGAGUGGAUGGGUGGGUUAGGUGGGUAAGUAGCUAGGUGGAUGGGUGGGUGGAUACAUGGAUGAGUGGAUGGGUGGAUUGGUGGGUGAGUGGAUAGGUGAAUGGAUGAUAGGUGGUGGAUGGUUGAGUGGGUGGAUUCAUGAUGGAUGGAUGGAUGGAUGGAUGGAUGGAUGGAUGGAUGAGUGGAUGGAUAAUAGGUUGAUGGGUGGAUAGGUAGAUGAGUGAAUAGAUAGAUAUAGAUCAGUGGGAGGAUUGGAAAGUCUCUUGCGGUCGCACUAGUGUGGAAUUCUCGGGUGUCAAGG
B8: ENSMUSG00000029636.434|Wasf3 (ssRNA)
RNA: GGGAGUUCUACAGUCCGACGAUCGCUUCGAUAUCCGCAUGCUAGUGGAUUGGUGGGUGAGUGGAUAGGUGAAUGGAUGAUAGGUGGUGGAUGGUUGAGUGGGUGGAUUCAUGAUGGAUGGAUGGAUGGAUGGAUGGAUGGAUGGAUGGAUGAGUGGAUGGAUAAUAGGUUGAUGGGUGGAUAGGUAGAUGAGUGAAUAGAUAGAUAUAGAUCAGUGGGAGGAUUGGAAAGUAGGUGAAUGAAUGGAUGGCAGAUAGAUGGAUCAAUUACAGAUGGAUGGAUGCAUGGAAUAGAUAGGUGGAUGCUCUUGCGGUCGCACUAGUGUGGAAUUCUCGGGUGUCAAGG
B9: ENSMUSG00000029636.425|Wasf3 (ssRNA)
RNA: GGGAGUUCUACAGUCCGACGAUCGCUUCGAUAUCCGCAUGCUAAGGUGGGUAAGUAGCUAGGUGGAUGGGUGGGUGGAUACAUGGAUGAGUGGAUGGGUGGAUUGGUGGGUGAGUGGAUAGGUGAAUGGAUGAUAGGUGGUGGAUGGUUGAGUGGGUGGAUUCAUGAUGGAUGGAUGGAUGGAUGGAUGGAUGGAUGGAUGGAUGAGUGGAUGGAUAAUAGGUUGAUGGGUGGAUAGGUAGAUGAGUGAAUAGAUAGAUAUAGAUCAGUGGGAGGAUUGGAAAGUAGGUGAAUGAAUGGAUGGCUCUUGCGGUCGCACUAGUGUGGAAUUCUCGGGUGUCAAGG
B10: ENSMUSG00000032194.167|Kank2 (ssRNA)
RNA: GGGAGUUCUACAGUCCGACGAUCGCUUCGAUAUCCGCAUGCUAAGAGUAAACAGAGACUGUGAUACUGACCAAGUACAGGCGCUCGCUAUGAAGCCCAUAUGUUCCUGAUUAAGAGCUGGCUGGCCUCAGAGCACUCCCAGAACUAGCUUAAAGUGACAGGCUUUGCUGAAAUCCAAAGGGACAAAAGAGUAGUUUUAUGUUUGUGUGUUUGUUUUUAAUGCCCUGGAGCUCCUGCUGGUGACAGGAGAGACAGACAGGCUGCACCUUUCUCUAACUGGGGUUCCUUUCUGGCCCCAGGAUCUCUCUUGCGGUCGCACUAGUGUGGAAUUCUCGGGUGUCAAGG
B11: ENSMUSG00000061578.337|Ksr2|72:76 (ssRNA)
RNA: GGGAGUUCUACAGUCCGACGAUCGCUUCGAUAUCCGCAUGCUAACCAGUCACCUGCCUCCCAGGGUUCUGCCUUGCCCUUAAGCUAGGGUCCUUCAAGCAUCCACAGACUUAGACACACGUGGUAACAUGCUUGUAAUCCUGGCACUCUGGAGGCUGAGGCAGGAGGAUAACAAGUCUAGACUAUAUAUGAUUUCUGAGGGUCUGUUAGUGAAUAAGUACCUGGAUGACAUGGGACAAGUCCCAGCCUUCCCUGCUCCUGCGCUGCUCUUCCUCUUAUGGGAUAGGGUCUAGGUCAAAUGUCACUCUUGCGGUCGCACUAGUGUGGAAUUCUCGGGUGUCAAGG
B12: ENSMUSG00000061578.1309|Ksr2 (ssRNA)
RNA: GGGAGUUCUACAGUCCGACGAUCGCUUCGAUAUCCGCAUGCUAUCUGCACCCAACUGAAUCUCCCACCCUCAAGUGUACCUCUCAGGAUAUCCCCAGGCACACGAAGAUGGAAUGGAAAGCCAGUGGGUAUCUCCCACCCACUUAGAUGCUGAUGGCCUGGGACUAUAAACAGGGACAGUUGGGUCUCCUAAGGAAUAGCUUCCAGGUCCAGGAUGCUGGCAUCUCCCAGAGAGAACUCCAUCCCCUGACCACCAAGGCCUUUGUAGAAGCAGGAAUCUCUUCCUCCUGUCCCACAGCCCCCACUCUUGCGGUCGCACUAGUGUGGAAUUCUCGGGUGUCAAGG
B13: ENSMUSG00000029636.197|Wasf3 (ssRNA)
RNA: GGGAGUUCUACAGUCCGACGAUCGCUUCGAUAUCCGCAUGCUAGACUUCCCCUCUCCUGCCCUGAUCCUUUUUACCAAAUGGCGAUUCCAUAGUCCUGGCUGAGGCAGGGGCUCAAAGUCCAGUGUCUGCUUUGCAAUUCUGGAAGGACAGCUGCUUAUUUAAAUAAGUCUGUGAUAUCCGCAGGCUUGGGUUACAGGGAGGACCUUGCAGAGGGACCAGGACACUGCCUUCCCUUAGGUGCAUUAUUUACGUGGCCUGCAGCUCUUAAUAUCUCUCACUGUUUAUGAAAAGAAAGAUUCAGACUCUUGCGGUCGCACUAGUGUGGAAUUCUCGGGUGUCAAGG

The binders below were run against TDP-43 (Homo sapiens, UniProt Q13148 1-414) (assay: RNA Bind-n-Seq with designed 260-mer pool; 25 mM Tris-HCl, 150 mM KCl, 3 mM MgCl2, BSA (printed 500 mg/mL), 20 units/mL SUPERase IN; pH not stated; 500 nM RNA pool, 1 h, 4 C; TDP-43 5, 50, 500 nM; high values mean tight binding). Conditions: protein: recombinant; tags: SBP (GST cleaved off with PreScission; pGEX-GST-SBP).
TDP-43, sequence (Q13148 whole entry): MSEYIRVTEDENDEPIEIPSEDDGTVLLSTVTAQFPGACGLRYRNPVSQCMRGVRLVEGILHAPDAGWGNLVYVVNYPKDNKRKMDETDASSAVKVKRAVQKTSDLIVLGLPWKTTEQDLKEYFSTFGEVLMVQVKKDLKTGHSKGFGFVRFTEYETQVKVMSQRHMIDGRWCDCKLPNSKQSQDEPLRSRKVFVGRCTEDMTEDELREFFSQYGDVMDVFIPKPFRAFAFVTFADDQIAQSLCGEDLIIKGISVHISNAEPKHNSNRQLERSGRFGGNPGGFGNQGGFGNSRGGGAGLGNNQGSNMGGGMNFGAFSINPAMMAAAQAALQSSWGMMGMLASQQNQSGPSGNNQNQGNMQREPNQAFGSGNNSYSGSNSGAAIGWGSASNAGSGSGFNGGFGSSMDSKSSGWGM
How it was run: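 Recombinant SBP-tagged TDP-43 at 5, 50 or 500 nM was captured on streptavidin beads, then incubated 1 h at 4 °C with 500 nM of an in vitro-transcribed 260-nt 3′ UTR oligo pool in 25 mM Tris-HCl, 150 mM KCl, 3 mM MgCl2, BSA and SUPERase IN. Bound RNA was washed, eluted with biotin, reverse transcribed, PCR-amplified and sequenced. Binding is R, each oligo's mapped-read-normalized abundance in the bound sample divided by its abundance in input. Duplicates used two independent protein batches.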
B1 was tested, and the binding signal was 1.66 R (bound/input frequency ratio). In the case of B2, the binding signal is reported as 4.57 R (bound/input frequency ratio). For B3, the binding signal was 4.32 R (bound/input frequency ratio). In the case of B4, the binding signal is reported as 6.71 R (bound/input frequency ratio). B5 was tested, and the binding signal was 3.58 R (bound/input frequency ratio). For B6, the binding signal was 6.61 R (bound/input frequency ratio). With B7 the binding signal was 11.2 R (bound/input frequency ratio). With B8 the binding signal was 7.94 R (bound/input frequency ratio). In the case of B9, the binding signal is reported as 3.86 R (bound/input frequency ratio). With B10 the binding signal was 3.92 R (bound/input frequency ratio). In the case of B11, the binding signal is reported as 0.335 R (bound/input frequency ratio). For B12, the binding signal was 0.602 R (bound/input frequency ratio). B13 was tested, and the binding signal was 0.304 R (bound/input frequency ratio).

From PMC12864922, “TDP-43 directly inhibits mRNA accumulation in neurites through modulation of mRNA stability”
